Experimental data as given in PubChem BioAssay (Tox21).
Several values for one entry are separate records, joined by “and”; a condition that tells them apart may be missing. Equal values may be shown once. Results filed as inconclusive are left out. Activity calls are given as the source filed them. Calls come from the whole dose curve; as a rule, active = well fitted curve in the direction sought with a large enough effect in the repeat runs; inconclusive = weak or mixed curves; inactive = no such curve, though single readings can be large; an effect the other way counts as inactive or inconclusive.

Key:
[1] = qHTS assay to identify small molecule antagonists of the glucocorticoid receptor (GR) signaling pathway - cell viability counter screen (AID 720693); note: nearly all actives have a fitted effect of over 55% in size
[2] = qHTS assay for identifying genotoxic compounds that show differential cytotoxicity against isogenic chicken DT40 cell lines with known DNA damage response pathways - wild type cell line (AID 743012); note: nearly all actives have a fitted effect of over 60% in size
In short: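 Using parental DT40 (300 cells/well), compounds delivered in DMSO incubate 40 h at 37 C/5% CO2. CellTiter-Glo reagent then stands 30 min at room temperature, and luminescence gives cell viability.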

[3] = qHTS assay for identifying genotoxic compounds that show differential cytotoxicity against isogenic chicken DT40 cell lines with known DNA damage response pathways - Rev3 mutant cell line (AID 743014); note: nearly all actives have a fitted effect of over 55% in size
[4] = qHTS assay for identifying genotoxic compounds that show differential cytotoxicity against isogenic chicken DT40 cell lines with known DNA damage response pathways - Rad54/Ku70 mutant cell line (AID 743015); note: nearly all actives have a fitted effect of over 60% in size
[5] = qHTS assay to identify small molecule antagonists of the androgen receptor (AR) signaling pathway using the MDA cell line - cell viability counter screen (AID 743041; note: nearly all actives have a fitted effect of over 45% in size)
In short: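 R1881-driven MDA-kb2 AR-luc cells, 3,000/well, were dosed with library compounds for 16 h; cell health came from CellTiter-Fluor fluorescence in the reporter wells.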

[6] = molecular target: Androgen receptor (Homo sapiens) (UniProt P10275); experiment: qHTS assay to identify small molecule antagonists of the androgen receptor (AR) signaling pathway using the MDA cell line (AID 743042; note: nearly all actives have a fitted effect of over 55% in size)
Sequence of Androgen receptor (Homo sapiens) (P10275 whole entry, looked up): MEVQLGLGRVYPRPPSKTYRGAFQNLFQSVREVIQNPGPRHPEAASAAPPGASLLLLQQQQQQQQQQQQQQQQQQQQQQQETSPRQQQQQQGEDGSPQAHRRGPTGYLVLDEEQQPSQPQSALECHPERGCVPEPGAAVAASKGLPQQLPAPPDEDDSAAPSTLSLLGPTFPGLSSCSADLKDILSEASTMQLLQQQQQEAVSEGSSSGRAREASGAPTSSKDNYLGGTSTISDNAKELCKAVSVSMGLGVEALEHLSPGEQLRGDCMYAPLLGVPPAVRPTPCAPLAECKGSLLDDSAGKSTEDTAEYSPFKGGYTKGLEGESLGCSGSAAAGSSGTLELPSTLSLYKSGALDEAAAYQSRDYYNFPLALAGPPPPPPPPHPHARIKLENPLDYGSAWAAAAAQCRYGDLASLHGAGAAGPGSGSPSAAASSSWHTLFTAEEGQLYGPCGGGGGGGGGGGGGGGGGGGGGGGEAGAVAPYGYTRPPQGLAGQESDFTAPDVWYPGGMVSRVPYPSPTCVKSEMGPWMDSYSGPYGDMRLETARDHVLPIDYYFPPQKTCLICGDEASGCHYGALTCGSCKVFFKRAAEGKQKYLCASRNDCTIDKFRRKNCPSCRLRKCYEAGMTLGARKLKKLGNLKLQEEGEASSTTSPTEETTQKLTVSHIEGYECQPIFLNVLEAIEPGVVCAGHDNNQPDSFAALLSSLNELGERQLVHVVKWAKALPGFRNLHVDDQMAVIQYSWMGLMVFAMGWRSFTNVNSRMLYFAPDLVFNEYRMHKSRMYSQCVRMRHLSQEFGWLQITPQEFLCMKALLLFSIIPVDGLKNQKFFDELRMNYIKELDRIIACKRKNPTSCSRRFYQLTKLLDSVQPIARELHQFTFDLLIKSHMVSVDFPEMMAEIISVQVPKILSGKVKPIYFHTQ
In short: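 Antagonist mode: compounds plus R1881 agonist added to MDA-kb2 AR-luc cells, incubated 16 h at 37C. Luciferase reporter luminescence quantified, with multiplexed CellTiter-Fluor readout for cell viability.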

[7] = qHTS assay to identify small molecule antagonists of the thyroid receptor (TR) signaling pathway - cell viability counter screen (AID 743064); note: nearly all actives have a fitted effect of over 50% in size
In short: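 GH3.TRE-Luc rat pituitary cells carrying a TRE-luciferase reporter were treated with compound plus 1 nM T3 (final) for 23.5 h at 37 °C. Viability was then read in the same wells by CellTiter-Fluor fluorescence after a further 30 min.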

[8] = qHTS assay to identify small molecule antagonists of the thyroid receptor (TR) signaling pathway (AID 743065); note: nearly all actives have a fitted effect of over 55% in size
In short: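 Antagonism measured as loss of luciferase signal in GH3 cells stably carrying a TRE-luciferase reporter, co-treated with compound and T3 (1 nM final) for 23.5 h at 37 C. Viability was read in the same well by CellTiter-Fluor.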

[9] = qHTS assay to identify small molecule antagonists of the androgen receptor (AR) signaling pathway - cell viability counter screen (AID 743033; note: nearly all actives have a fitted effect of over 45% in size)

Measured: Potency
Potency is the fitted concentration of half-maximal effect.

C[Si](C)(C)Cl
not listed: [9]
inactive: all other assays above

CCCCCCCC/C=C\CCCCCCCC(=O)OCCOC(=O)CCCCCCC/C=C\CCCCCCCC
not listed: [3] | [6] | [7]
inactive: all other assays above

CCc1ccc(O)c(C(C)(C)C)c1
inactive: [1]
active: [2] 43.3 µM | [3] 30.6 µM | [4] 30.6 µM | [7] 54.5 µM | [8] 61.1 µM

O=C(Nc1ccc(Cl)cc1)Nc1ccc(Cl)c(C(F)(F)F)c1
active: [1] 21.3 µM | [2] 4.22 µM | [4] 5.31 µM | [9] 6.01 µM | [5] 23.7 µM | [7] 6.68 µM | [8] 5.31 µM

Nc1ncnc2c1ncn2[C@@H]1O[C@H](COP(=O)(O)O)[C@@H](O)[C@H]1O
not listed: [3] | [6]
inactive: all other assays above

O=Nc1ccc(NO)cc1
not listed: [3] | [6]
inactive: all other assays above

[O]=[Zr]
inactive: [1] | [2] | [4] | [9] | [5]

NC1(c2ccc(-c3nc4ccn5c(=O)[nH]nc5c4cc3-c3ccccc3)cc2)CCC1
active: [2] 1.19 µM | [3] 5.31 µM | [4] 1.33 µM | [8] 13.3 µM
inactive: [1]

CCCCCCCCCCCCOC(=O)c1cc(O)c(O)c(O)c1
active: [1] 27.4 µM and 34.7 µM | [2] 609 nM and 386 nM | [3] 384 nM and 273 nM | [4] 342 nM and 217 nM | [5] 54.5 µM | [7] 3.05 µM and 2.43 µM | [8] 2.72 µM and 1.93 µM

c1ccc(Nc2cccc3ccccc23)cc1
inactive: [5]
active: [1] 44.2 µM | [2] 69.5 µM | [4] 55.2 µM and 61.1 µM | [8] 69.5 µM

Cc1ccc(N)cc1O
active: [2] 30.6 µM | [3] 56.1 µM | [4] 52 µM
inactive: [1] | [8]

CC(C)N=C(N)/N=C(\N)Nc1ccc(Cl)cc1
active: [2] 3.59 µM | [3] 12.7 µM | [4] 10.1 µM | [8] 2.54 µM
inactive: [1] | [5]

CCCCOc1ccc(C(=O)CCN2CCCCC2)cc1
active: [2] 0.717 µM | [3] 1.27 µM | [4] 1.01 µM | [5] 10.6 µM | [7] 5.07 µM | [8] 3.59 µM
inactive: [1]

C=C(c1ccc(C(=O)O)cc1)c1cc2c(cc1C)C(C)(C)CCC2(C)C
active: [1] 13.4 µM | [3] 77 µM | [4] 68.6 µM | [7] 11.9 µM and 13.7 µM | [8] 9.44 µM and 9.69 µM
inactive: [2] | [5]

O=C1NCN(c2ccccc2)C12CCN(CCCC(c1ccc(F)cc1)c1ccc(F)cc1)CC2
active: [1] 21.3 µM | [2] 6.68 µM | [3] 10.6 µM | [4] 9.44 µM | [5] 29.8 µM | [8] 5.96 µM

O=C(O)CCn1c2c(c3ccccc31)C[C@H](NS(=O)(=O)c1ccc(F)cc1)CC2
not listed: [3] | [6]
inactive: all other assays above

O=C(O)c1cccc(Cl)n1
inactive: [1] | [5] | [6] | [8]
active: [2] 19.3 µM | [3] 61.1 µM | [4] 61.1 µM

SCCCCCCCCS
active: [2] 68.6 µM | [4] 54.5 µM
not listed: [3] | [6]
inactive: all other assays above

CCCCN(CCCC)CCC(O)c1cc2c(Cl)cc(Cl)cc2c2cc(C(F)(F)F)ccc12 (centres undefined)
inactive: [1] | [9] | [5]
active: [2] 11.4 µM | [4] 10.1 µM

NCCCCCCNCCCCCCN
active: [2] 7.57 µM | [3] 6.75 µM | [4] 5.36 µM
inactive: [1] | [5] | [7] | [8]

CSc1c(Cl)c(Cl)c(Cl)c(Cl)c1Cl
inactive: [1] | [2] | [4] | [9] | [5]

O=C(O)CC(=O)O
not listed: [6] | [9]
inactive: all other assays above

COCC(=O)O[C@]1(CCN(C)CCCc2nc3ccccc3[nH]2)CCc2cc(F)ccc2[C@@H]1C(C)C
active: [1] 10.7 µM | [2] 2.37 µM | [4] 4.73 µM | [9] 10.7 µM | [5] 9.44 µM | [6] 7.5 µM | [7] 1.5 µM | [8] 1.88 µM

CCN(CC)CCSC(=O)C(c1ccccc1)c1ccccc1
inactive: [1] | [3] | [5]
active: [2] 26.6 µM | [8] 26.6 µM

C=CC(=O)OCC(O)COc1ccccc1 (centres undefined)
active: [1] 38.9 µM | [2] 24.3 µM | [3] 27.3 µM | [4] 30.6 µM | [7] 54.5 µM | [8] 48.6 µM

Cc1ccc2ccc3cccc4ccc1c2c34
inactive: [1] | [2] | [3] | [4] | [8]

CCCCCCCC/C=C\CCCCCCCC(=O)NCc1ccc(O)c(OC)c1
inactive: [9] | [5]
active: [1] 21.3 µM | [2] 13.3 µM | [4] 18.8 µM | [8] 6.68 µM

CN(C)c1ccc(N=NS(=O)(=O)O)cc1
inactive: [1] | [8]
active: [2] 22.9 µM | [3] 26.1 µM | [4] 22 µM | [5] 14.4 µM | [6] 23.7 µM

N[C@@H](CSSC[C@H](N)C(=O)O)C(=O)O
not listed: [6] | [9]
inactive: all other assays above

CCC(=O)OCCc1ccccc1
inactive: [1] | [5] | [7] | [8]
active: [2] 18.5 µM | [3] 23.3 µM | [4] 41.4 µM

CN(C)CCCN1c2ccccc2CCc2ccccc21
inactive: [1] | [5]
active: [2] 13.3 µM and 8.63 µM | [4] 29.8 µM and 9.69 µM | [7] 5.96 µM | [8] 23.7 µM

C(=C/c1ccccc1)/c1ccccc1
not listed: [6] | [9]
inactive: all other assays above

C=CCCCCCCC=C
inactive: [1] | [2] | [4] | [5] | [8]

COC(=O)CC#N
not listed: [3] | [6]
inactive: all other assays above

CCCC(CC)CCCCCCCN (centres undefined)
not listed: [3] | [6] | [9]
inactive: all other assays above

CCCCCCCOC(=O)c1ccc(O)cc1
active: [1] 49 µM | [4] 54.5 µM and 48.6 µM | [7] 61.1 µM | [8] 61.1 µM
inactive: [2] | [9] | [5]

CC(C)(c1cc(Br)c(OCCO)c(Br)c1)c1cc(Br)c(OCCO)c(Br)c1
active: [1] 38 µM | [2] 7.52 µM | [4] 16.8 µM | [6] 42.3 µM | [7] 47.5 µM | [8] 9.47 µM

CC1(C)C(=O)N(Br)C(=O)N1Br
not listed: [2] | [3] | [4]
inactive: all other assays above

CC(COC(=O)c1ccccc1)OC(=O)c1ccccc1 (centres undefined)
inactive: [1] | [9] | [7] | [8]
active: [4] 61.1 µM

c1ccc(Sc2ccccc2)cc1
inactive: [1] | [5] | [6] | [7] | [8]
active: [3] 68.6 µM

CCN(CC)c1ccc(N)cc1
active: [2] 5.6 µM | [3] 4.45 µM | [4] 4.45 µM | [9] 15.9 µM | [5] 22.3 µM

Cc1cccc(C)c1NC(=O)CN1CCN(CCCC(c2ccc(F)cc2)c2ccc(F)cc2)CC1
inactive: [9] | [5]
active: [2] 4.03 µM | [3] 5.69 µM | [4] 7.17 µM

CC(C)(C)CC(C)(C)c1ccccc1O
inactive: [5]
active: [1] 34.9 µM | [3] 24.5 µM | [4] 54.8 µM | [7] 19.4 µM | [8] 21.8 µM

Brc1ccccc1-c1ccccc1
active: [3] 41 µM | [4] 41 µM
inactive: [1] | [5]

COC(=O)NCCC[Si](OC)(OC)OC
active: [2] 61.1 µM
inactive: [1] | [5] | [7] | [8]

C[C@]12CC[C@H]3C(=CCc4cc(O)ccc43)[C@@H]1CCC2=O
inactive: [1]
active: [4] 48.6 µM | [6] 27.3 µM

Cc1c(C)n(Cc2ccccc2)c2ccc(C(=O)OCCN(C)C)cc12
active: [2] 3.76 µM | [4] 6.68 µM | [7] 7.5 µM | [8] 10.6 µM
inactive: [1]
